# High-throughput results as filed in PubChem BioAssay.
# HP1b chromo inh: blocks HP1-beta chromodomain binding to methylated histone tails; AID 540317; AlphaScreen HP1-beta / biotin-H3K9me3 peptide binding; 390,000 compounds, 0.56% hits; Potency, µM (series often up to 114 µM), hits mostly inhibitors; further: nearly all actives have a fitted effect of over 70% in size
#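 Compound inhibition of the preformed complex between 50 nM HP1-beta and 50 nM biotinylated H3K9me3 peptide was read by AlphaScreen. Buffer was PBS pH 7.4 with 0.01% Tween-20. Incubations ran 30 min at room temperature, with 10 ug/mL donor/acceptor beads.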
# G9a block: G9a (human) methyltransferase inhibition. Q96KQ7. G9a H3K9 monomethylation, AlphaScreen, 2 h. Potency, µM (highest dose often 102 µM), hits mostly inhibitors. 350,000 compounds, 8.8% hits; further: nearly all actives have a fitted effect of over 75% in size
#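 AlphaScreen read-out: biotin-H3K9 peptide (500 nM) methylation by 20 nM enzyme with 20 uM SAM, 2 h at room temperature after 15 min compound preincubation; anti-monomethyl H3K9 antibody plus donor/acceptor beads, 10 min dark.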
# BAZ2B inh: blocks human BAZ2B; Potency, µM (doses to about 114 µM), most hits filed as inhibitors; AlphaScreen BAZ2B-H3K14Ac peptide displacement; 360,000 compounds, 4.4% hits; Q9UIF8; AID 504333; further: nearly all actives have a fitted effect of over 60% in size
#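 BAZ2B 50 nM plus b-H3(5-23)K14Ac 50 nM, PBS pH 7.4/0.01% Tween-20, 30 min RT; compound added (max 110 uM), 30 min RT; streptavidin donor/Ni-chelate acceptor beads 10 ug/mL final, 20 min dark; AlphaScreen read.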
# Sfp inh: blocks B. subtilis Sfp PPTase activity; AID 1490; Q9F4F7; Potency, µM, most hits filed as inhibitors; 310,000 compounds, 3.5% hits; Biochemical Sfp PPTase activity, qHTS;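 further: the enzyme is Sfp with the accession as filed and its product quenches rhodamine fluorescence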
#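 After 15 min at room temperature with compound, 15 nM Sfp received 5 uM rhodamine-CoA plus 12.5 uM BHQ-2-ybbR (50 mM Hepes pH 7.6, 10 mM MgCl2). Rate came from the fluorescence difference over 30 min, ex 525/em 598 nm.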
# JMJD2A Tudor inh: inhibitors of human JMJD2A Tudor domain; O75164; AlphaScreen JMJD2A-Tudor / H3K4me3 peptide binding; Potency, µM (highest dose often 114 µM), most hits filed as inhibitors; 390,000 compounds, 4.4% hits; AID 504339; further: nearly all actives have a fitted effect of over 50% in size
# Hits are given with their value; 0 = inactive; ? = inconclusive; - = no result given; ! = not active in a repeat; [ ] = another dose, or the depositor's remark. Shown are actives, neighbours in structure and some others; about 12% of the full set was active somewhere. The call rests on the fitted dose curve; in most records, active means well fitted curve in the direction sought with a large enough effect; inconclusive means small, poorly fitted or top-dose-only effect, or another doubt; inactive means no such curve, though single readings can be large; an effect the other way counts as inactive or inconclusive.
SMILES,HP1b chromo inh,G9a block,BAZ2B inh,Sfp inh,JMJD2A Tudor inh
COc1ccc(-n2cc(-c3ccc4c(c3)OCO4)n(CC(=O)Nc3cc(Cl)ccc3C)c2=O)cc1,0,?,89µM,-,0
CC(=O)Nc1nc2ccccc2n1CCN(C)C,0,39.8µM,0,0,39.8µM
CC(=O)Nc1ccc(S(=O)(=O)Nc2nc3ccccc3nc2Sc2nncn2C)cc1,0,?,0,?,0
Cn1c(C(=O)NCC2CCCO2)cc2c(=O)n(C)c3ccccc3c21 (centres undefined),0,?,0,0,0
Cn1c(C(=O)NCCN2CCCCCC2)cc2c(=O)n(C)c3ccccc3c21,0,35.5µM,?,0,0
O=C(Nc1cccc2cccnc12)c1cccc([N+](=O)[O-])c1,0,79µM,0,0,0
COC(=O)c1cc2c(ccn2-c2ccc(F)cc2)n1Cc1ccc(OC(C)=O)cc1,0,50.1µM,?,0,?
COc1ccc(NC(C)=O)cc1NC(C)c1nc2sc(C)c(C)c2c(=O)[nH]1 (centres undefined),0,?,?,?,0
O=C1N=C(N2CCN(c3ccccc3)CC2)S/C1=C\c1cn[nH]c1-c1ccccc1,0,0,0,0,0
COc1ccc(N2CCN(C(CNC(=O)C(=O)NCCCn3ccnc3)c3cccnc3)CC2)cc1 (centres undefined),0,?,-,0,44.7µM
COc1ccccc1-n1nnnc1SCC(=O)N(CC(C)C)C1CCS(=O)(=O)C1 (centres undefined),0,0,0,0,0
Cc1ccc(/C([O-])=C(/C(=S)Nc2ccc(SC(F)F)cc2)[n+]2ccccc2)cc1[N+](=O)[O-],0,22µM,?,13µM,?
C(=C\c1ccccc1)/CSc1nnc(-c2cnccn2)n1Cc1ccco1,0,10µM,0,35.5µM,?
COc1ccc(OC)c(-n2c(SCC(=O)N3CCc4ccccc43)nc3c(c2=O)SCC3)c1,0,0,0,0,0
CCOC(=O)c1c(NC(C)=O)sc2c1CCN(Cc1ccccc1)C2,0,-,0,0,0
CCC(Sc1ccccn1)C(=O)Nc1cccc([N+](=O)[O-])c1 (centres undefined),0,-,0,56µM,0
O=C(NC(=S)Nc1cccc2cccnc12)c1ccccc1,0,0,0,0,0
Nc1ccc2nc(-c3cccc(-c4nc5ccc(N)cc5[nH]4)n3)[nH]c2c1,?,11µM,25µM,32µM,45µM
COc1ccc(-c2oc3ccccc3c(=O)c2OCC(=O)O)cc1,0,0,0,0,?
O=C(CSc1nnc2c3ccccc3c3ccccc3c2n1)Nc1ccccc1,-,45µM,0,0,-
CC(C)c1ccc(OCC(=O)NNC(=S)NC(=O)c2ccco2)c(Br)c1,0,0,0,0,?
O=S(=O)(c1ccccc1)N1CCN(S(=O)(=O)c2ccccc2)c2ccccc21,-,-,-,-,0
CCc1ccc(N=C2NC(=O)/C(=C/c3ccc(OCC(=O)O)cc3)S2)cc1,0,50µM,50µM,0,?
C/C(=N\N=C(/N)SC1CC(=O)N(c2ccccc2)C1=O)c1cccs1 (centres undefined),0,0,0,0,?
O=C1CC(c2ccccc2)n2nc(NC(=O)c3ccccc3)nc2N1 (centres undefined),0,0,0,0,0
SMILES,HP1b chromo inh,G9a block,BAZ2B inh,Sfp inh,JMJD2A Tudor inh
COC(=O)CC1C(=O)NCCN1C(=O)Nc1ccccc1 (centres undefined),0,0,0,0,0
S=C(c1ccc(-c2ccccc2Cl)o1)N1CCCCC1,?,?,?,39.8µM,?
Clc1cccc(OCCCN2CCCC2)c1Cl,?,?,0,0,20µM
CCN1C(=O)N[C@H](c2ccc(Br)cc2)C(C(C)=O)=C1C,0,45µM,0,89µM!,0
OCCCNc1ncnc2c1cnn2-c1ccc(Cl)cc1,0,0,0,0,0
COc1cccc(NC(=O)C2CCCO2)c1 (centres undefined),0,0,0,0,0
CCC(CO)Oc1cc(NCc2ccccc2)c2ncn(C(C)C)c2c1 (centres undefined),0,-,-,-,?
CCCCC(=O)Nc1cccc(NC(=O)C(C)C)c1,0,0,0,0,0
CCOC(=O)c1csc(NC(=O)CCSc2ccccc2)n1,0,0,0,0,0
C#CCOCCOCCOCCNc1nc(N2CCN(C(=O)[C@H](CC(N)=O)n3cc([C@@H](N)CC(N)=O)nn3)CC2)nc(N2CCN(C(=O)[C@H](CC(N)=O)n3cc([C@@H](N)CC(N)=O)nn3)CC2)n1,0,-,-,-,25µM
O=C(c1cc(Br)ccc1Cl)N1CCN(c2ncccn2)CC1,0,0,0,0,?
CCCCC(CC)C(=O)Nc1cc(C(=O)NCCC)ccc1N1CCC2(CC1)CC(c1cccc(Br)c1)=NO2 (centres undefined),0,0[2.33 µM],0,-,0
O=C1CC(Sc2nnnn2-c2ccccc2)C(=O)N1c1cccc(Cl)c1 (centres undefined),0,0.89µM,0,13µM,0
CCSc1ccccc1C(=O)Nc1ccc(S(=O)(=O)NC(C)=O)cc1,0,-,0,25µM,50µM
O=C(NNC(=S)Nc1ccccc1)C1CC1,0,0,0,0,0
CCCn1c(=O)c(C(=O)OCC)c(O)c2cc(Br)ccc21,0,?,0,0,0
COc1ccc(NC(=O)C2CCN(S(C)(=O)=O)CC2)cc1OC,0,0,0,0,0
CCN(CC)C(=O)c1c([N+](=O)[O-])c(C(C)(C)C)nn1C,0,0,0,0,0
Fc1ccc(-[n+]2nc(Nc3ccccc3)sc2-c2c3ccccc3cc3ccccc23)cc1,?,11µM,5µM,45µM,16µM
O=C(O)c1ccc(C2NCC(c3ccccc3Cl)c3c2[nH]c2ccccc32)cc1 (centres undefined),0,0,0,0,?
Cn1c(=O)n(C)c2cc(NC(=O)CSc3nnc(-c4ccccc4O)n3-c3ccccc3)ccc21,0,0[12.7 µM],50µM,0,0
CCN(CC)CCCN1C(=O)c2oc3ccccc3c(=O)c2C1c1cccnc1 (centres undefined),0,50.1µM,0,0,?
O=C(OCc1cc(=O)n2c(n1)sc1ccccc12)c1cccc(O)c1,?,0,0,0,35µM
O=C(NC1CCCc2ccccc21)c1ccc(S(=O)(=O)N2CCOCC2)cc1 (centres undefined),0,0,-,0,0
Cc1ccc(C(=O)Nc2ccccc2C(=O)N2CCN(c3ccccc3)CC2)cc1,0,0,0,0,0
COc1ccc(C2CC(c3ccccc3)Oc3cc4c(cc32)OCO4)cc1 (centres undefined),?,-,-,45µM!,35µM
O=C(Nc1ccc(S(=O)(=O)Nc2nccs2)cc1)c1nn(-c2ccc(F)cc2)ccc1=O,0,?,25µM,0,56µM
CCOc1ccc(C(=S)N2CCOCC2)cc1OCC,0,32µM,0,0,0
Cc1cccc(C(=O)Nc2ccc(C(=O)OCc3cc(=O)n4c(C)csc4n3)cc2)c1,0,0,79µM,-,?
